Some test systems named below: T-47D breast; BT-549 breast; SW-620 colon; MCF7 breast; HCT-116 colon; KM12 colon; MDA-MB-435 melanoma; HCC-2998 colon.
Common to all, as to experiment: NCI-60 one-dose screen, 48 h (100 = growth as untreated, 0 = no growth, -100 = all killed)
What all share (conditions): 10 µM

About 83,000 compounds went through this panel and 20% of them were active in at least one assay; those are over-represented in the sample as a whole.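 Treatment: one concentration, 48 hours, 96-well format. Scoring: percent growth, with anything below 10 considered active.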 A number with no mark means an inactive call. Calls of active or inactive are those of the source.

On to `CSc1nc(S(C)(=O)=O)nc2[nH]c(=O)[nH]c12`, for which the growth in the test on T-47D breast is 112%; in the test on BT-549 breast, 102%; in the test on SW-620 colon it was 111%; in the test on MCF7 breast it was 109%; in the test on HCT-116 colon, 99.1%; in the test on KM12 colon it was 118%.
Turning to `Cc1c2c(nn1C(=O)c1nn(-c3ccc(Cl)cc3)cc1O)-c1ccccc1CC2`, the growth with T-47D breast is 1.65% (active); with MDA-MB-435 melanoma, 34.3%; with SW-620 colon, 32.4%; in the test on MCF7 breast it was 12.4%; in the test on HCT-116 colon it was 7.08% (active); in the test on HCC-2998 colon it was 9.3% (active). For the same compound, the growth with KM12 colon was 29.5%.
As for `CC(=O)OC/C=C(/C)C[P+](c1ccccc1)(c1ccccc1)c1ccccc1`, the growth was 14.4% in the test on T-47D breast; 53.3% with MDA-MB-435 melanoma; 53.6% with SW-620 colon; 33.3% in the test on MCF7 breast; 26% in the test with HCT-116 colon; 80.4% in the test with HCC-2998 colon. For the same compound, in the test with KM12 colon, the growth was 33.3%.
As for `CCN(CC)CCNc1ccc(C)c2sc3cc(Cl)ccc3c(=O)c12`, the growth in the test with T-47D breast is 33.1%; in the test on MDA-MB-435 melanoma it was -44.8% (active); in the test on SW-620 colon, 2.58% (active); with MCF7 breast, 19.8%; in the test with HCT-116 colon it was 11.4%; with HCC-2998 colon it was 23.3%. Also, the growth in the test on KM12 colon is 32.2%.
As for `CCN(CC)CCCOc1cccc2c1C(=O)c1cccc(OCCCN(CC)CC)c1C2=O`, the growth in the test on T-47D breast is 61.7%; with MDA-MB-435 melanoma, 39.7%; with SW-620 colon it was 24.4%; in the test with MCF7 breast, 11.9%; in the test with HCT-116 colon it was 22.5%; with HCC-2998 colon it was 57.4%. The growth in the test on KM12 colon was 40.9%.
Take `COc1cc(-c2ccc(N=Nc3ccc4c(S(=O)(=O)O)ccc(N)c4c3O)c(OC)c2)ccc1N=Nc1ccc2c(S(=O)(=O)O)ccc(N)c2c1O`: the growth in the test on T-47D breast was 105%; with BT-549 breast, 117%; with SW-620 colon, 109%; with MCF7 breast, 95.6%; in the test with HCT-116 colon, 114%; with HCC-2998 colon it was 114%. Also, the growth in the test on KM12 colon is 114%.
Turning to `Cc1ccc(S(=O)(=O)N(C)CCCCCC(=O)O)cc1`, the growth in the test on T-47D breast is 95.7%; with MDA-MB-435 melanoma it was 105%; in the test on SW-620 colon it was 109%; with MCF7 breast it was 89.5%; in the test on HCT-116 colon it was 100%; with HCC-2998 colon, 105%. For the same compound, the growth with KM12 colon was 95.3%.
As for `C1CN(CC2CCC(CN3CCOCC3)O2)CCO1` (centres undefined), the growth in the test with T-47D breast is 81.5%; in the test with MDA-MB-435 melanoma, 104%; in the test on SW-620 colon it was 92.2%; in the test with MCF7 breast it was 53.2%; in the test with HCT-116 colon, 89%; in the test on HCC-2998 colon, 102%. The growth in the test with KM12 colon was 105%.
Regarding `CCOC(=O)C1=CSC2=NC3=C(CCC/C3=C\c3cc(OC)c(OC)c(OC)c3)C(c3cc(OC)c(OC)c(OC)c3)N12` (centres undefined), the growth is 88.9% in the test with T-47D breast; 21% in the test with MDA-MB-435 melanoma; 44.9% in the test with SW-620 colon; 29.9% with MCF7 breast; 19.2% in the test on HCT-116 colon; 75.1% in the test on HCC-2998 colon.
Take `C/C=C/CSC(C)(C)C(=O)NC`: the growth was 100% with T-47D breast; 106% in the test on MDA-MB-435 melanoma; 104% with SW-620 colon; 93.8% with MCF7 breast; 91.2% in the test with HCT-116 colon; 101% with HCC-2998 colon.
Turning to `COc1ccc(-c2nn(-c3cccc(Cl)c3)cc2-c2c(C#N)c(N)n(N)c(=O)c2C#N)cc1`, the growth in the test on T-47D breast was 48.7%; with BT-549 breast, 58%; in the test on SW-620 colon it was 83%; in the test with MCF7 breast, 47.5%; with HCT-116 colon, 45.7%; with HCC-2998 colon, 93.4%. The growth with KM12 colon is 62.3%.
As to `Cc1nn(-c2ccccc2)c2nc(Cl)c(C=O)c(-c3ccccc3)c12`, the growth in the test with T-47D breast is 83.5%; in the test with BT-549 breast it was 86%; with SW-620 colon, 72.1%; with MCF7 breast it was 90.6%; in the test with HCT-116 colon, 4.57% (active); in the test with HCC-2998 colon it was 77.5%. In the test on KM12 colon, the growth was 78.3%.
Regarding `COc1ccc(C(=O)c2cc3c(OC)c(OC)c(OC)cc3[nH]2)cc1`, the growth in the test on T-47D breast was 34.9%; in the test with MDA-MB-435 melanoma, -0.263% (active); with SW-620 colon, 33.9%; in the test with MCF7 breast, 20.4%; in the test on HCT-116 colon, 28.1%; in the test with HCC-2998 colon it was 51.3%. Further, the growth in the test with KM12 colon was 12.6%.
With `COc1cc(C2CC(c3ccccc3)=NN2C(C)=O)cc(OC)c1OC` (centres undefined), the growth in the test on T-47D breast was 34.1%; with MDA-MB-435 melanoma, -29.4% (active); in the test with SW-620 colon, 19.1%; in the test with MCF7 breast, 14.6%; in the test with HCT-116 colon, 19.3%; in the test with HCC-2998 colon, 49.7%. Moreover, in the test on KM12 colon, the growth is 18.4%.
For `O[C@@H]1CO[C@H]2[C@@H]1OC[C@@H]2O`, the growth is 121% in the test with T-47D breast; 112% in the test on BT-549 breast; 99.6% in the test on MCF7 breast; 104% with HCT-116 colon; 101% in the test on HCC-2998 colon; 105% in the test on KM12 colon.
On to `C#CC(C)(O)[C@@H]1C[C@H](CC(=O)O)C1(C)C` (some centres undefined), for which the growth was 120% in the test on T-47D breast; 104% with BT-549 breast; 109% in the test on SW-620 colon; 94% with MCF7 breast; 106% in the test with HCT-116 colon; 108% with KM12 colon.
Take `CSc1nc2c(c(=O)n1C)CN(Cc1ccccc1)C(=O)CN2`: the growth in the test on T-47D breast was 95%; with MDA-MB-435 melanoma, 60%; in the test on SW-620 colon it was 95.7%; in the test on MCF7 breast, 89.6%; in the test on HCT-116 colon, 92.6%; in the test with HCC-2998 colon, 85.4%. In the test on KM12 colon, the growth was 85.7%.
As to `CN(C)CCCOc1ccc(NC2=C(Cl)C(=O)C(Nc3ccc(OCCCN(C)C)cc3)=C(Cl)C2=O)cc1`, the growth with T-47D breast is -39.3% (active); in the test with MDA-MB-435 melanoma it was -89% (active); in the test with SW-620 colon, -58.4% (active); in the test on MCF7 breast, -49.4% (active); with HCT-116 colon it was -86.9% (active); in the test on HCC-2998 colon, -90.6% (active). In the test with KM12 colon, the growth is -63% (active).
`N#Cc1cnn(C(=O)c2nn(-c3ccc(Cl)cc3)cc2O)c1N`: the growth in the test on T-47D breast is 3.29% (active); in the test with MDA-MB-435 melanoma, 19.1%; in the test on SW-620 colon it was 38%; with MCF7 breast, 10.9%; in the test with HCT-116 colon, 6.75% (active); with HCC-2998 colon, 11.9%.
With `CC(CN(C)C)Oc1ccccc1NC1=C(Cl)C(=O)C(Nc2ccccc2OC(C)CN(C)C)=C(Cl)C1=O` (centres undefined), the growth is -42% (active) with T-47D breast; -71% (active) in the test on MDA-MB-435 melanoma; -66.5% (active) in the test with SW-620 colon; -47% (active) in the test on MCF7 breast; -70.3% (active) with HCT-116 colon; -87.4% (active) in the test on HCC-2998 colon. In the test with KM12 colon, the growth is -1.19% (active).
`COc1cccc(CNc2cccc3cn[nH]c23)c1O`: the growth is 89.1% in the test on T-47D breast; 104% in the test on BT-549 breast; 99.1% with SW-620 colon; 71.5% with MCF7 breast; 102% with HCT-116 colon; 107% in the test with HCC-2998 colon. For the same compound, the growth in the test with KM12 colon is 99%.
Consider `CN(C)CCCSc1ccccc1NC1=C(Cl)C(=O)C(Nc2ccccc2SCCCN(C)C)=C(Cl)C1=O`, for which the growth in the test with T-47D breast is -42.8% (active); in the test with MDA-MB-435 melanoma, 92.1%; in the test on SW-620 colon, -34.3% (active); with MCF7 breast it was -50% (active); with HCT-116 colon, 4.82% (active); in the test on HCC-2998 colon, 103%. For the same compound, the growth with KM12 colon was 80.2%.
For `CCOC(=O)C(C)(c1ccccc1)c1ccccc1`, the growth in the test on T-47D breast was 99.1%; in the test on MDA-MB-435 melanoma, 106%; in the test on SW-620 colon it was 105%; in the test on MCF7 breast it was 99.6%; in the test with HCT-116 colon it was 102%; in the test with HCC-2998 colon, 109%. In the test on KM12 colon, the growth is 96.4%.
As for `COc1ccc(N(C)c2ncnc3occ(C)c23)cc1`, the growth with T-47D breast was 67.1%; in the test with MDA-MB-435 melanoma, 7.12% (active); with SW-620 colon it was 33.9%; in the test with MCF7 breast, 9.66% (active); with HCT-116 colon it was -11.9% (active); in the test on HCC-2998 colon it was 7.26% (active). Further, the growth in the test with KM12 colon is -33.2% (active).
As to `CC(=O)Nc1ccc(S(=O)(=O)N/N=C(\C)c2ccc(C)cc2C)cc1`, the growth was 106% with T-47D breast; 111% in the test with BT-549 breast; 101% in the test on SW-620 colon; 88.2% in the test on MCF7 breast; 102% with HCT-116 colon; 101% in the test on HCC-2998 colon. The growth in the test with KM12 colon was 110%.

For the origin of these results see PubChem BioAssay (NCI).
